Bioassay records as filed in PubChem.
This is a sample that favours compounds with a hit; in the whole collection about 12% have one here.
SARS PLpro yeast – blocks SARS-CoV papain-like protease in a yeast assay. AID 485353. Potency, µM (doses to about 32.9 µM), without a hit: at the top dose activity, positive = growth rescue, actives largely listed as activators. S. cerevisiae expressing SARS-CoV PLpro, growth rescue. 330,000 compounds, 0.19% hits; calls by dose curve; also: 0% is about no effect; nearly all actives have a fitted effect of over 55% in size
AmpC inh detg – blocks E. coli AmpC beta-lactamase in detergent assay | P00811 | AmpC hydrolysis of nitrocefin, absorbance 480 nm, 0.01% Triton | Potency, µM (top dose mostly 114 µM), for the others: top-dose activity change, negative = inhibition, most hits filed as inhibitors | 370,000 compounds, 0.041% hits;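 also: 0% = no-compound wells and -100% = no-enzyme wells; nearly all actives have a fitted effect of over 25% in size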
Target sequence (P00811 whole entry, looked up): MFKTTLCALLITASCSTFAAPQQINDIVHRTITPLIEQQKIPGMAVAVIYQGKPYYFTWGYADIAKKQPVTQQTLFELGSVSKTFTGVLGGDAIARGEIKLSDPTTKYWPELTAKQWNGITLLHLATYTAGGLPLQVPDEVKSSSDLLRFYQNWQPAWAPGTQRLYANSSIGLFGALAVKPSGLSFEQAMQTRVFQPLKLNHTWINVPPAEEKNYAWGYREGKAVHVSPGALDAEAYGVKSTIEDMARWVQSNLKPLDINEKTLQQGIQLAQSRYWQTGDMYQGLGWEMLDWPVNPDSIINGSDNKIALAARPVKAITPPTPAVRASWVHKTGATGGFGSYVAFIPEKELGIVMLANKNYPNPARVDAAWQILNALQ
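AmpC (5.3 nM in the dispensed reagent) in 20 mM phosphate pH 7.0 with 0.01% (detergent screen) or 0.0001% Triton X-100 was preincubated with compounds for 15 min at room temperature. Nitrocefin was then added from an 800 uM solution, and hydrolysis was followed at 480 nm.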
Pf growth 96h – P. falciparum growth inhibition at 96 hour, primary screen for plastid delayed-death inhibitors; P. falciparum luciferase reporter growth, 96 h; Potency, µM (series often up to 28.7 µM), inactives show at the top dose activity change, negative = inhibition, actives largely listed as inhibitors; 320,000 compounds, 6.9% hits; also: % is scaled to controls: 0 for no effect and ±100 for the full control effect
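Luminescence readout: decreased luciferase signal marks inhibited growth of reporter-expressing P. falciparum in infected red cells (2% hematocrit, 0.05% parasitemia final), exposed to compound two generations (96 h, 37 C, 5% CO2).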
Sm TGR inh – blocks Schistosoma mansoni thioredoxin glutathione reductase; Q962Y6; purified TGR, DTNB reduction, TNB absorbance 405 nm; Potency, µM (top dose mostly 114 µM), without a hit: at the highest dose activity change, negative = inhibition, actives largely listed as inhibitors; 360,000 compounds, 3% hits; also: % is scaled to controls: 0 for no effect and ±100 for the full control effect; nearly all actives have a fitted effect of over 60% in size
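TGR 20 nM + NADPH 100 uM (dispensed conc.), cpd preinc 15 min RT; start with NADPH (500 uM addition) then DTNB (15 mM addition). Kinetic TNB absorbance, 405 nm filter. Four-parameter Hill fit across titration.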
AmpC no deterg – AmpC beta-lactamase inhibition without detergent; P00811; AmpC nitrocefin hydrolysis, absorbance 480 nm, 0.0001% Triton; Potency, µM (doses to about 57.1 µM), without a hit: top-dose activity change, negative = inhibition, usual class: inhibitors; 330,000 compounds, 0.52% hits; AID 485341;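 also: plate controls were no compound for no effect and no enzyme for full effect; nearly all actives have a fitted effect of over 20% in size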
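20 mM phosphate pH 7.0 + 0.01% (detergent screen) or 0.0001% Triton X-100; 5.3 nM AmpC reagent; cpd preinc 15 min RT; nitrocefin (800 uM stock) to start; A480 q20 s × 4 min; Activity was normalised to no-enzyme and no-compound control wells.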
Pf growth 48h – inhibits P. falciparum growth in the first generation, 48 h | 310,000 compounds, 5.9% hits | P. falciparum luciferase growth in erythrocytes, 48 h | Potency, µM (highest dose often 28.7 µM), for inactives: at the highest dose activity change, negative = inhibition, hits mostly inhibitors | AID 504832; also: % is scaled to controls: 0 for no effect and ±100 for the full control effect
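Firefly luciferase activity from engineered P. falciparum reports growth; inhibitors lower the luminescent signal. Cultures contained 2% hematocrit erythrocytes at 0.1% final parasitemia.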
* = called active by the depositor; u = inconclusive; x = no result given; [ ] = remark or other dose. Unless noted, calls follow the shape of the dose curve; as a rule, active = well fitted curve in the direction sought with a large enough effect; inconclusive = small, poorly fitted or top-dose-only effect, or another doubt; inactive = no such curve, though single readings can be large; an effect the other way counts as inactive or inconclusive. Potency is read from the fitted curve at half-maximal effect.

SMILES | SARS PLpro yeast | AmpC inh detg | Pf growth 96h | Sm TGR inh | AmpC no deterg | Pf growth 48h
O=C(Cn1c(NCCCO)nc2ccccc21)c1ccc(Cl)cc1Cl | -0.4% | 5.0% | 9.28µM* | 0.6% | 60.7% | 1.65µM*
CC1CCN(C2=NN3C(=N)/C(=C\c4ccc(OC(=O)c5ccco5)cc4)C(=O)N=C3S2)CC1 | 2.6% | -15.6% | u | -8.9% | -37.6% | 9.3%
O=C(CSc1ccc(Cl)cc1)Nc1cccc(-c2nc3ncccc3o2)c1 | -1.3% | -5.3% | u | -8.5% | -30.3% | u
C=CCNC(=O)/C(C#N)=C/c1ccccc1[N+](=O)[O-] | -12.0% | u | 15.6% | -0.1% | -0.7% | -1.8%
CCCN(Cc1cc2cc(OC)ccc2[nH]c1=O)C(=O)c1ccco1 | -1.7% | 2.4% | 14.5% | 39.8µM* | -18.7% | 3.6%
COC(=O)c1c(NC(=O)C2CC2)sc2c1CCCC2 | -11.9% | u | 3.4% | 4.1% | 44.7µM* | 10.2%
CCCCOc1ccc(/C=C/C(=O)OCC(=O)N2CC(=O)Nc3ccccc32)cc1OCC | 3.5% | -12.6% | u | 2.4% | 8.5% | 10.4µM*
CCOC(=O)c1c(C)oc2nc(C)nc(NCC3CCN(Cc4ccccc4C)CC3)c12 | x | 22.9% | x | 4.0% | x | x
Cc1nn(CCC(=O)NC(C)C)c(=O)c2nn(-c3ccccc3)c(C)c12 | x | 4.8% | x | 0.2% | x | x
COc1ccc(N(C(=O)c2csnn2)C(C(=O)NC2CCCC2)c2cccs2)cc1 (stereo not drawn) | -1.1% | 5.9% | 1.47µM* | -0.7% | -17.2% | -8.7%
COc1ccc(S(=O)(=O)N(CC(=O)NC2CC2)Cc2ccccc2)cc1 | -1.3% | 2.5% | 13.4% | 6.3% | 6.8% | -7.4%
CC(C)CCNC(=O)C1CCC(Cn2c(=O)c3sccc3n(CC(=O)NC(C)C)c2=O)CC1 (stereo not drawn) | x | 9.5% | x | 10.3% | x | x
Cn1c(O)c(/C=C2\C=c3ccccc3=NC2=O)c(=O)n(C)c1=O | 0.9% | -8.1% | 20.2% | 35.5µM* | -21.6% | 12.1%
CCCN(CCC)C(=O)Cn1c(=O)n(-c2cccc(OC)c2)c(=O)c2c3c(sc21)CCCC3 | x | 20.6% | x | 9.2% | x | x
CCNC(=O)N1c2ccc(OCC)cc2C(C)=CC1(C)C | u | -9.0% | x | -6.0% | -3.0% | -21.6%
O=C(COc1cc(Cl)ccc1Cl)N1CCNC1=O | -3.4% | u | 22.8% | -7.6% | 116.7% | u
N#CC1(c2ccc(NC(=O)c3ccccc3F)cc2)CCCC1 | -82.7% | u | u | -0.9% | -23.5% | 191.0%
COc1ccc(OCC(=O)Nc2cccc(-c3nc4ccccc4s3)c2C)cc1 | x | 12.8% | x | -3.6% | x | x
COC(=O)c1cc2occc2n1CC(=O)Nc1cccc(SC)c1 | x | 21.5% | x | -2.5% | x | x
O=C(Oc1cccc(OC(=O)c2ccco2)c1)c1ccco1 | 3.2% | 4.6% | 14.7µM* | 0.8% | -22.5% | -22.8%
COc1ccccc1CCC(=O)N1CCN(S(=O)(=O)c2cc(C(F)(F)F)ccc2Cl)CC1 | -0.4% | -21.9% | 3.7µM* | 2.3% | 125.5% | u
COc1cc(OC)c(/C=N/NC(=O)c2ccncc2)cc1Br | -1.9% | -10.1% | 148.2% | -5.8% | -27.9% | 0.5%
CC1CN(C(=O)CCC(=O)NCc2cccs2)c2ccccc2O1 (stereo not drawn) | x | -2.2% | x | 0.2% | x | x
CC(=O)Nc1cccc(C(=O)N/N=C/c2ccccc2F)c1 | -17.9% | 11.5% | 6.57µM* | 5.9% | -34.2% | 225.1%
CCOC(=O)c1sc2nc(C)nc(NCc3ccc(Cl)cc3)c2c1C | -1.3% | 0.3% | u | 7.1% | 4.4% | 9.28µM*
SMILES | SARS PLpro yeast | AmpC inh detg | Pf growth 96h | Sm TGR inh | AmpC no deterg | Pf growth 48h
COc1ccc(C(=O)C(C)Oc2cccc(NC(=O)c3cccc([N+](=O)[O-])c3)c2)cc1 (stereo not drawn) | 6.8% | -21.5% | u | 2.9% | -19.9% | 55.6%
CC(C)(C)n1nc2c(c1NC(=O)COc1ccc(Cl)cc1)CSC2 | 6.1% | u | 4.65µM* | -12.2% | -14.0% | u
CCN1CCN(c2ccc(N3CCN(S(=O)(=O)c4ccc(C)c([N+](=O)[O-])c4)CC3)nn2)CC1 | -12.5% | -13.9% | 0.928µM* | 0.4% | 11.5% | 13.1µM*
CCOC(=O)c1cc(-c2ccccc2)sc1NC(=O)C(C)Sc1nnnn1C (stereo not drawn) | -4.5% | -6.5% | 10.4µM* | 2.5% | 56.6% | u
CCOC(=O)c1cc(C)n(CC2CCC(C(=O)Nc3cccc(C)c3)CC2)c1C (stereo not drawn) | x | 20.2% | x | -0.2% | x | x
COc1cccc(Cn2c(Oc3cc(C)cc(C)c3)nc3c2c(=O)n(C)c(=O)n3C)c1 | x | 5.0% | x | 2.8% | x | x
O=C(Cn1ncc2c3ccccc3n(Cc3cccc(Cl)c3)c2c1=O)NCCCN1CCCCC1 | x | 15.0% | x | 9.9% | x | x
COc1cn(CC(=O)Nc2ccccc2)c(CN2CCCCC2)cc1=O | x | 7.8% | x | 46.2% | x | x
C=C(C)COc1ccc(-c2ncnc(C(F)(F)F)c2-c2ccc(OC)cc2)c(O)c1 | -7.5% | 0.7% | 0.928µM* | -11.1% | -25.8% | 1.65µM*
COc1ccc(N2CCN(Cc3nc4c(c(=O)[nH]c(=O)n4C)n3Cc3ccccc3F)CC2)cc1 | x | 7.4% | x | -0.3% | x | x
O=C(CC12CC3CC(C1)CC(CC(=O)NC1=NCCS1)(C3)C2)NC1=NCCS1 | 1.3% | -1.7% | x | -5.3% | u | 9.28µM*
Cc1ccsc1CNCc1cc(Cl)ccc1O | 2.7% | -13.1% | 2.94µM* | 5.3% | -6.8% | 1.65µM*
COc1ccc(CCN(C(=O)C(F)(F)F)C(C(=O)NC2CCCCC2)c2ccc(C)s2)cc1 (stereo not drawn) | -5.4% | -2.9% | 8.28µM* | 7.3% | -14.3% | u
COCCN(C(=O)C(F)(F)F)C(C(=O)NC1CCCCC1)c1ccco1 (stereo not drawn) | 8.4% | 10.9% | 11.7µM* | -22.1% | 5.3% | -12.8%
COc1cccc(CN(C(=O)COc2ccc(Cl)cc2)C2CCS(=O)(=O)C2)c1 (stereo not drawn) | -0.8% | -2.2% | -22.4% | 1.2% | 99.3% | u
Cc1cc(C(=O)NCc2ccccc2C)c2c(C)nn(-c3cccc(F)c3)c2n1 | x | 8.1% | x | 3.0% | x | x
Cc1cc(C)cc(OCC(=O)Nc2nonc2NC(=O)COc2cc(C)cc(C)c2)c1 | 6.8% | -3.8% | -19.7% | -13.2% | -28.2% | u
CCc1cccc(NCc2ccccc2-c2nnc(-c3ccccc3Cl)o2)c1 | x | 17.0% | x | 5.2% | x | x
Cc1ccc(OCCN2CCN(C(=O)CCC(=O)Nc3nnc(CC(C)C)s3)CC2)cc1 | 0.8% | 0.4% | 0.329µM* | 7.8% | 150.1% | 11.7µM*
